# Measured values reported in PubChem BioAssay (NCATS).
# Where “and” joins values, the source holds several entries; their conditions need not be identical. Equal entries are not always repeated. Records with an inconclusive call do not appear. More than one record can exist for a structure, and the calls need not agree. Calls of active or inactive are those of the source. Calls come from the whole dose curve; as a rule, active = well fitted activation curve with a large enough effect; inconclusive = small, poorly fitted or top-dose-only effect; inactive = no such curve, though single readings can be large or run the other way.
# Target: Cellular tumor antigen p53 (Homo sapiens) (UniProt P04637)
# Sequence (P04637 whole entry, looked up): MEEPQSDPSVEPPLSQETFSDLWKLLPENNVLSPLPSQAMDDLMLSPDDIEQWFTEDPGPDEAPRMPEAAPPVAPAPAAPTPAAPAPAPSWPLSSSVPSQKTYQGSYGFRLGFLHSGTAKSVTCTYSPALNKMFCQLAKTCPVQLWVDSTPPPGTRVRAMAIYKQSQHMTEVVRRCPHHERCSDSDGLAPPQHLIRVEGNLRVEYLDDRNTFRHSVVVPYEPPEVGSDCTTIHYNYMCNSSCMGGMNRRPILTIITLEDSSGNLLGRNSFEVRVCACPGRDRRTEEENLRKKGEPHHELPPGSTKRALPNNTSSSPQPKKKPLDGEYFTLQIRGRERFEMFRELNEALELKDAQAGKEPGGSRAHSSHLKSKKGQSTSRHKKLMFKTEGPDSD
# Test: Primary qHTS for small molecule compounds that upregulate eGFP-tagged delta133p53alpha (in N-terminal) cells. (AID 2060322); note: nearly all actives have a fitted effect of over 75% in size;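 for activation: cells pre-induced with doxycycline then dosed without doxycycline; series mostly up to about 56 µM; 0% = DMSO vehicle and 100% = reference activator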
# Settings: NCI-H358 eGFP-delta133p53alpha fluorescence, 24 h; activation: hits give high values
# Excerpt: Assay Development and Screening Technology
# National Center for Advancing Translational Sciences (NCATS),
# National Institute of Health (NIH), Rockville, Maryland
# Cellular senescence (CS) is one of the hallmarks of aging and age-related diseases. Senescent cells are characterized by an irreversible growth arrest, an increase in senescence-associated beta-galactosidase (SA-beta-gal) activity and p16INK4a expression, an activation of the DNA damage response pathways, and the emergence of a senescence-associated secretory phenotype (SASP).
# Delta133p53alpha, a human/primate-specific p53 protein isoform, delays or inhibits the induction of CS and SASP in various types of human cells, including progeria-derived fibroblasts, primary normal astrocytes, and CD8+ T lymphocytes. Induction of delta133p53alpha with small molecule compounds may provide therapeutic opportunities for inhibition of senescence/SASP-associated pathologies in progeria syndromes, astrocyte-mediated neuroprotection in neurodegenerative diseases, and possibly prevention and treatment of a wider range of senescence- and aging-associated diseases.
# Here we report the development and validation of a cell-based quantitative high throughput screening (qHTS) assay in 1,536-well format. This qHTS assay uses the NCI-H358 cell line with doxycycline-inducible expression of enhanced green fluorescent protein (eGFP)-tagged delta133p53alpha, which allows efficient and highly quantitative measurement of the protein levels.
# PROTOCOL TABLE (as described by Inglese J, Shamu CE and Guy RK. 2007)
# SEQUENCE No. (e.g., 1, 2, 3, etc.); […] (e.g., Cells, Incubation, Reagent, etc.); VALUE; DESCRIPTION.
# 1; Cells; 4uL; 800 doxycycline treated cells / well in doxycycline-free media, 1536-well black, clear-bottom low base Aurora microplates.
# 2; Compounds; 23 nL; Kalypsis pin tool (Wako) equipped with 1536-well pin heads, 5-azacytidine positive control.
# 3; Incubation; 24 hr; 37C, 5% CO2; 95% relative humidity.
# 4; Aspiration; 1x; BioTek EL406 washer dispenser (Agilent).
# 5; Fixing; 3.5% paraformaldehyde, BioTek EL406 washer dispenser (Agilent).
# 6; Washing; 1x PBS; BioTek EL406 washer dispenser (Agilent).
# 7; Nuclei staining; 1:1000 dilution of Hoechst 33342 (Thermofisher), BioTek EL406 washer dispenser (Agilent).
# 8; Incubation; 20 min; in the dark at room temperature.
# 9; Washing; 2x, 1x PBS (ThermoFisher), BioTek EL406 washer dispenser (Agilent).
# 10; Reagent; 10 uL; 1x PBS per well, sealed with clear adhesive tape.
# NOTES (numbers refer to sequence numbers above).
# 1. NCI-H358 cells expressing eGFP-tagged delta133p53alpha were grown in T75 culture flasks and treated with doxycycline for 24h, at 10 ng/ml for eGFP-D133p53a cells (N-terminal cell) and 100 ng/ml for D133p53a-eGFP cells (C-terminal cells). Cells were trypsinized, counted using a Counted 3 Automated Cell Counter (Thermo Fisher), and diluted to a concentration of 200,000 cells/ml. A Multidrop Combi Reagent Dispenser (ThermoFisher) was used to dispense 800 cells/well in […] of doxycycline-free media, into 1536-well black/clear bottom low base plates (AuroraMicroplates).
# 2. After plating cells, 23 nl of compound library, DMSO vehicle control or positive control (5-azacytidine) were transferred by Pin Tool (Wako). The plate map layout was the same for each plate: (column 1) non-doxycycline treated cells + DMSO vehicle control; (column 2) doxycycline treated cells + DMSO vehicle control baseline; (column 3) doxycycline treated cells + positive control 57.5 uM final concentration 5-azacytidine; (column 4) doxycycline treated cells + serial dilution of 5-azacytidine, 16-point 1:2 titration spanning 1.8 nM to […] final concentration; (columns 5-48) doxycycline treated cells + titration of library compounds.
# 3. Cells were incubated at 37 °C, 5 % CO2, 95% RH with breathable metal lid for 24h.
# 4-10. […] After two washes, 10 ul of 1X PBS (Thermo Fisher) was dispensed to each well. Clear adhesive plate seals (VWR) were applied and plates stored at 4 °C.
# 11. […]
# Potency is the fitted concentration of half-maximal effect.
Structure (SMILES),activation,Potency
C[C@@H]1CC[C@]2(C(=O)O)CC[C@]3(C)C(=CCC4[C@@]5(C)CC[C@H](O)C(C)(C)C5C(O)C[C@]43C)[C@@H]2[C@]1(C)O (stereo not given in full),0.893% (inactive),–
CCCCNc1nc(N)c2[nH]c(=O)n(Cc3ccc(OCCN(C)C)nc3)c2n1,-9.55% (inactive),–
OC[C@H]1O[C@@H](OCCc2ccccc2)[C@H](O[C@@H]2OC[C@@H](O)[C@H](O)[C@H]2O)[C@@H](O)[C@@H]1O,-11.5% (inactive),–
CN(C)CCCC1(c2ccc(F)cc2)OCc2cc(C#N)ccc21 (stereo not given),2.08% (inactive) and 5.36% (inactive) and -45.1% (inactive),–
C=C(C)C1=C[C@@]2(C)C(=CC1=O)CC[C@@H](O)[C@@H]2C,22.1% (inactive),–
CCS(=O)(=O)CCn1c([N+](=O)[O-])cnc1C,–,17.4 µM (active)
CN(C)CCn1cc(-c2ccc(F)cc2)c(-n2cccc2)n1,-10.5% (inactive),–
O=C1c2c(O)cc(O)cc2OC(c2ccc(O)c(O)c2)C1O (stereo not given),31.8% (inactive) and -16.9% (inactive),–
Oc1c(Cl)cc(Cl)c2cccnc12,16.4% (inactive) and -7.96% (inactive),–
CC1(C)CC[C@]2(C(=O)O[C@@H]3O[C@H](CO[C@@H]4O[C@H](CO)[C@@H](O)[C@H](O)[C@H]4O[C@@H]4O[C@H](CO)[C@H](O)[C@H](O)[C@H]4O)[C@@H](O)[C@H](O[C@@H]4O[C@H](CO)[C@@H](O)[C@H](O)[C@H]4O)[C@H]3O)CC[C@]3(C)C(=CCC4[C@@]5(C)CC[C@H](O[C@@H]6OC[C@@H](O)[C@H](O)[C@H]6O)[C@@](C)(C(=O)O)C5CC[C@]43C)[C@@H]2C1 (stereo not given in full),1.53% (inactive),–
CC(C)(O)C1CCC(C)(C2CCC3(C)C4CCC5C(C)(C(=O)OC6OC(CO)C(O)C(O)C6O)C(O)CC(O)C56CC46CCC23C)O1 (stereo not given),-11.5% (inactive),–
O=C(CCCCCCC(=O)Nc1ccc([C@H]2O[C@@H](CSc3nc(-c4ccccc4)c(-c4ccccc4)o3)C[C@@H](c3ccc(CO)cc3)O2)cc1)NO,47.5% (inactive),5.36 µM (active)
C=CC(=O)N1CCCC(n2nc(-c3ccc(Oc4ccccc4)cc3)c3c(N)ncnc32)C1 (stereo not given),18.8% (inactive),–
CCc1cc(CN2CC(C(=O)O)C2)sc1-c1noc(-c2ccc(Oc3ccccc3)cc2)n1,-2.39% (inactive),–
CN(C)CCN(Cc1ccsc1)c1ccccn1,-27.6% (inactive),–
Cc1cnn(-c2ccccc2)c1NC(=O)COCc1ccccc1,0.333% (inactive),–
C=CCn1c(=O)c2c(nc(-c3ccc(S(=O)(=O)O)cc3)n2C)n(C)c1=O,-9.98% (inactive),–
CCC/C=C/C=C/C1CC(O)C2(O)C(=O)OCC12 (stereo not given),6.11% (inactive),–
C[C@H]1CC[C@@]2(OC1)O[C@H]1CC3C4CC=C5C[C@H](O)C[C@@H](O[C@@H]6O[C@@H](C)[C@H](O)[C@@H](O)[C@H]6O[C@@H]6O[C@@H](C)[C@H](O)[C@@H](O)[C@H]6O)[C@]5(C)C4CC[C@]3(C)[C@H]1[C@@H]2C (stereo not given in full),-13.7% (inactive),–
C=CC(=O)N1CCN(C(=O)CNc2cc(-c3ccccc3Cl)c(Cl)cc2OC)CC1,8.59% (inactive),–

Structure (SMILES),activation,Potency
Cc1cccc(Nc2nc(N[C@@H]3CCCC[C@H]3N)ncc2C(N)=O)c1,14.8% (inactive),–
C[C@]12C=CC(=O)C=C1[C@@H](F)C[C@@H]1[C@@H]2[C@@H](O)C[C@@]2(C)[C@H]1CC[C@]2(O)C(=O)CO,7.53% (inactive),–
CC1=CC[C@]2(C(=O)O[C@@H]3O[C@H](CO[C@@H]4O[C@H](CO)[C@@H](O[C@@H]5O[C@@H](C)[C@H](O)[C@@H](O)[C@H]5O)[C@H](O)[C@H]4O)[C@@H](O)[C@H](O)[C@H]3O)CC[C@]3(C)C(CCC4[C@@]5(C)C[C@@H](O)[C@H](O)[C@@](C)(CO)C5CC[C@]43C)C2C1C (stereo not given in full),-13% (inactive),–
CC1(C)CCC2(C(=O)OC3OC(CO)C(O)C(O)C3O)CCC3(C)C(=CCC4C5(C)CCC(O)C(C)(C(=O)O)C5CCC43C)C2C1O (stereo not given),3.57% (inactive),–
CC(C)=CCC/C(C)=C/CC/C(C)=C/COC1OC(COC2OCC(OC3OCC(O)C(O)C3O)C(O)C2O)C(O)C(OC2OC(C)C(OC3OC(C)C(OC4OCC(OC5OC(C)C(O)C(O)C5O)C(O)C4O)C(O)C3O)C(O)C2O)C1O (stereo not given),4.58% (inactive),–
C[C@H]1CC(=O)C2=C(C1)C(O)C(O)[C@@]1(O)[C@H]2C(=O)c2cccc(O)c2[C@@H]1O (stereo not given in full),3.05% (inactive),–
Cc1nc(C2CCCCC2)c(-c2ccc(S(N)(=O)=O)c(F)c2)o1,19.2% (inactive),–
CNCC(O)c1ccc(O)c(O)c1 (stereo not given),7.34% (inactive),–
C=C(COC(=O)C(C)C)C1Oc2cc(C(C)=O)ccc2C1OC(=O)C(C)C (stereo not given),2.29% (inactive),–
CN1[C@@H]2CC[C@H]1CC(NC(=O)n1c(=O)[nH]c3ccccc31)C2 (stereo not given in full),-9.21% (inactive),–
CC1=CC(=O)CC(C)(CO[C@@H]2O[C@H](CO)[C@@H](O)[C@H](O)[C@H]2O)C1(O)/C=C/C(C)=C/C(=O)O (stereo not given in full),0.893% (inactive),–
COc1cc(C)c(Sc2cnc(NC(=O)c3ccc(CNC(C)C(C)(C)C)cc3)s2)cc1C(=O)N1CCN(C(C)=O)CC1 (stereo not given),–,43.2 µM (active)
CCN(CC)CCCCNc1ncc2cc(-c3c(Cl)cccc3Cl)c(NC(=O)NC(C)(C)C)nc2n1,-67.6% (inactive) and 10% (inactive),–
C1CCC(C(CC2CCCCN2)C2CCCCC2)CC1 (stereo not given),21.8% (inactive),–
CC1(C)CC2C(O)C3=C(CC(C)(O)C2C1)C(=O)OC3O (stereo not given),1.79% (inactive),–
CCCCOc1cc(CC2CNC(=O)N2)ccc1OC (stereo not given),-11.2% (inactive),–
O=C1CC(c2ccc(Cl)cc2)CC(=O)N1,-11.9% (inactive),–
O=S(=O)(N=Cc1c(O)ccc2ccccc12)c1cccs1,11.3% (inactive),–
Cc1cc(Cn2cnc3c2C[C@@H](C(=O)O)N(C(=O)C(c2ccccc2)c2ccccc2)C3)ccc1N,-13.9% (inactive),–
